These results are taken from article PMC11006913.

Numbering of substitutions follows the chain as printed.

Targets include HOXA4 (Homo sapiens, UniProt Q00056 201-287, W262F); CRX (Homo sapiens, UniProt O43186 26-111, R41L); HOXB6 (Homo sapiens, UniProt P17509 132-218, K202E); ALX1 (Homo sapiens, UniProt Q15699 118-204, L144R).
Common to all, as to test: PBM; 200 nM protein, PBS
What all share (conditions): dsDNA, one strand shown

The target in experiment [1] is ALX4 (Homo sapiens, UniProt Q9H161 200-286).
ALX4 (Homo sapiens, UniProt Q9H161 200-286), sequence (Q9H161 200-286): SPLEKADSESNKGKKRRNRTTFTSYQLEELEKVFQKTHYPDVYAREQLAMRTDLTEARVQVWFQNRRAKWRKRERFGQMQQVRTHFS
For experiment [2], the target named is HOXC10 (Homo sapiens, UniProt Q9NYD6 254-340).
HOXC10 (Homo sapiens, UniProt Q9NYD6 254-340), sequence (Q9NYD6 254-340): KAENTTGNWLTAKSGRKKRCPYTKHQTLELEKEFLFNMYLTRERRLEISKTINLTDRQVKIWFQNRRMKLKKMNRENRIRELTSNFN
In experiment [3] the target is HOXC10 (Homo sapiens, UniProt Q9NYD6 254-340, K271E).
HOXC10 (Homo sapiens, UniProt Q9NYD6 254-340, K271E), sequence (Q9NYD6 254-340 K271E): as the sequence (Q9NYD6 254-340) above, with K18E counted along it
The target in experiment [4] is PRRX1 (Homo sapiens, UniProt P54821 80-166, F113S).
PRRX1 (Homo sapiens, UniProt P54821 80-166, F113S), sequence (P54821 80-166 F113S): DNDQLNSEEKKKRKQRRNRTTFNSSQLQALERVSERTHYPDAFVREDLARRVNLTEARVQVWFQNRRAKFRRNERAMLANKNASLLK
Experiment [5] addresses ALX4 (Homo sapiens, UniProt Q9H161 200-286, Q225E).
Experiment [6] addresses MSX2 (Homo sapiens, UniProt P35548 130-214, R199I).
For experiment [7], the target named is MSX2 (Homo sapiens, UniProt P35548 130-214).
MSX2 (Homo sapiens, UniProt P35548 130-214), sequence (P35548 130-214): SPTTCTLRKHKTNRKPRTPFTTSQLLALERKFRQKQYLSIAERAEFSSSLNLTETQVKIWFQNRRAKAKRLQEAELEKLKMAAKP
For experiment [8], the target named is MSX2 (Homo sapiens, UniProt P35548 130-214, F161Y).
MSX2 (Homo sapiens, UniProt P35548 130-214, F161Y), sequence (P35548 130-214 F161Y): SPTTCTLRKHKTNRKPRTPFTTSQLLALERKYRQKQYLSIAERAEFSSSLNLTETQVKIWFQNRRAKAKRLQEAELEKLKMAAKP
Experiment [9] concerns the target PRRX1 (Homo sapiens, UniProt P54821 80-166).
In experiment [10] the target is T1, PAX4 (Homo sapiens, UniProt O43316 9-242, R200K).
T1 sequence: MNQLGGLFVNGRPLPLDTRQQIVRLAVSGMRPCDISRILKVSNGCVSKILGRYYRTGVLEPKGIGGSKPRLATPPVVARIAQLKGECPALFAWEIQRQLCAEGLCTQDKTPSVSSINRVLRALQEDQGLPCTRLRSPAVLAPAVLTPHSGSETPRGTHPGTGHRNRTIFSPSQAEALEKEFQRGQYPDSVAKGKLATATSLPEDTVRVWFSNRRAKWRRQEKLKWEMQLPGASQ

The target of experiment [11] is T2, PAX4 (Homo sapiens, UniProt O43316 9-242).
T2 sequence: T1 sequence with K192R

For experiment [12], the target named is ALX3 (Homo sapiens, UniProt O95076 139-225, N203Q).
ALX3 (Homo sapiens, UniProt O95076 139-225, N203Q), sequence (O95076 139-225 N203Q): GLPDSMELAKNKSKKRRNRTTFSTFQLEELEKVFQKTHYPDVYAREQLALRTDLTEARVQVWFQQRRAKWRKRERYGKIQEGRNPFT
For experiment [13], the target named is T3, PAX4 (Homo sapiens, UniProt O43316 9-242, R200Q).
T3 sequence: T1 sequence with K192Q

The target in experiment [14] is T4, PAX4 (Homo sapiens, UniProt O43316 9-242, F177V).
T4 sequence: T1 sequence with F169V, K192R

In experiment [15] the target is ALX3 (Homo sapiens, UniProt O95076 139-225).
ALX3 (Homo sapiens, UniProt O95076 139-225), sequence (O95076 139-225): as the sequence (O95076 139-225 N203Q) above, with Q65N counted along it
For experiment [16], the target named is T5, PAX4 (Homo sapiens, UniProt O43316 9-242, F177Y).
T5 sequence: T1 sequence with F169Y, K192R

Experiment [17] addresses ALX3 (Homo sapiens, UniProt O95076 139-225, L168Q).
The target of experiment [18] is ALX3 (Homo sapiens, UniProt O95076 139-225, L168V).
ALX3 (Homo sapiens, UniProt O95076 139-225, L168V), sequence (O95076 139-225 L168V): as the sequence (O95076 139-225 N203Q) above, with L30V, Q65N counted along it
In experiment [19] the target is T6, PAX4 (Homo sapiens, UniProt O43316 9-242, R227W).
T6 sequence: T1 sequence with K192R, R219W

Experiment [20] has as its target ALX3 (Homo sapiens, UniProt O95076 139-225, N203S).

ALX4 (Homo sapiens, UniProt Q9H161 200-286, Q225E), sequence (Q9H161 200-286 Q225E): as the sequence (Q9H161 200-286) above, with Q26E counted along it
ALX3 (Homo sapiens, UniProt O95076 139-225, N203S), sequence (O95076 139-225 N203S): as the sequence (O95076 139-225 N203Q) above, with Q65S counted along it
PRRX1 (Homo sapiens, UniProt P54821 80-166), sequence (P54821 80-166): as the sequence (P54821 80-166 F113S) above, with S34F counted along it
CRX, sequence (O43186 26-111 R41L): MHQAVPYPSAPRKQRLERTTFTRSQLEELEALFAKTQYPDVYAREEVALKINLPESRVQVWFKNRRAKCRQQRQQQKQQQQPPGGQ
ALX3 (Homo sapiens, UniProt O95076 139-225, L168Q), sequence (O95076 139-225 L168Q): as the sequence (O95076 139-225 N203Q) above, with L30Q, Q65N counted along it
HOXB6, sequence (P17509 132-218 K202E): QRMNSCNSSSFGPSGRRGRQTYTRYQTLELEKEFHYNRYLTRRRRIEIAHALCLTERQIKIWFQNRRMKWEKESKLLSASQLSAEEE
ALX1, sequence (Q15699 118-204 L144R): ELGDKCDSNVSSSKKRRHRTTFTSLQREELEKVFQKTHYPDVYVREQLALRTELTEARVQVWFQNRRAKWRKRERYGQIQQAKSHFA
MSX2 (Homo sapiens, UniProt P35548 130-214, R199I), sequence (P35548 130-214 R199I): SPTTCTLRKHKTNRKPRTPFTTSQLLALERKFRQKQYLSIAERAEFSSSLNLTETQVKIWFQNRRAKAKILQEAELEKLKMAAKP
HOXA4, sequence (Q00056 201-287 W262F): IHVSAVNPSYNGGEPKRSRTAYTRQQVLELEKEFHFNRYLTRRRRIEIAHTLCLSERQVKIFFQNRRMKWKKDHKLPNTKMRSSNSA

Consider AATACTTA, for which the binding signal in the experiment with ALX4 [1] is 10.5 upbm affinity estimate (log intensity, higher = more binding, comparable within an allelic series).

On to CAACATTA, for which the binding signal with ALX4 [1] is 10.5 upbm affinity estimate (log intensity, higher = more binding, comparable within an allelic series).

Consider GCATATAA, for which the binding signal was 11.4 upbm affinity estimate (log intensity, higher = more binding, comparable within an allelic series) with HOXC10 [2] and 11.2 upbm affinity estimate (log intensity, higher = more binding, comparable within an allelic series) with HOXC10 [3].

For TAAGTCGA, in the experiment with ALX4 [1], the binding signal was 10 upbm affinity estimate (log intensity, higher = more binding, comparable within an allelic series).

Take AGGGCACC: the binding signal with ALX4 [1] is 7.93 upbm affinity estimate (log intensity, higher = more binding, comparable within an allelic series); in the experiment with PRRX1 [4] it was 9.03 upbm affinity estimate (log intensity, higher = more binding, comparable within an allelic series); with ALX4 [5], 8.09 upbm affinity estimate (log intensity, higher = more binding, comparable within an allelic series); in the experiment with MSX2 [6] it was 9.47 upbm affinity estimate (log intensity, higher = more binding, comparable within an allelic series); in the experiment with MSX2 [7] it was 9.48 upbm affinity estimate (log intensity, higher = more binding, comparable within an allelic series); with MSX2 [8] it was 9.58 upbm affinity estimate (log intensity, higher = more binding, comparable within an allelic series). Also, the binding signal with PRRX1 [9] is 9.28 upbm affinity estimate (log intensity, higher = more binding, comparable within an allelic series).

As for CATTAACA, the binding signal with HOXC10 [2] is 11.8 upbm affinity estimate (log intensity, higher = more binding, comparable within an allelic series); with HOXC10 [3], 11.6 upbm affinity estimate (log intensity, higher = more binding, comparable within an allelic series); in the experiment with HOXA4 it was 11.5 upbm affinity estimate (log intensity, higher = more binding, comparable within an allelic series).

TAACGAAA: in the experiment with ALX4 [1], the binding signal is 10.6 upbm affinity estimate (log intensity, higher = more binding, comparable within an allelic series).

In the case of CTACTTAC, in the experiment with ALX4 [1], the binding signal was 9.76 upbm affinity estimate (log intensity, higher = more binding, comparable within an allelic series).

Consider ATACTAAT, for which the binding signal with HOXC10 [2] is 11.3 upbm affinity estimate (log intensity, higher = more binding, comparable within an allelic series); with HOXC10 [3], 11.2 upbm affinity estimate (log intensity, higher = more binding, comparable within an allelic series).

In the case of AAATTCGA, the binding signal with ALX4 [1] was 10.7 upbm affinity estimate (log intensity, higher = more binding, comparable within an allelic series).

Consider AACATTAT, for which the binding signal with HOXC10 [2] was 11.6 upbm affinity estimate (log intensity, higher = more binding, comparable within an allelic series); with HOXC10 [3], 11.3 upbm affinity estimate (log intensity, higher = more binding, comparable within an allelic series).

On to ATGTCTTA, for which the binding signal with ALX4 [1] was 9.38 upbm affinity estimate (log intensity, higher = more binding, comparable within an allelic series).

As to TATTAAGA, the binding signal in the experiment with HOXC10 [2] is 11.2 upbm affinity estimate (log intensity, higher = more binding, comparable within an allelic series); in the experiment with HOXC10 [3], 10.9 upbm affinity estimate (log intensity, higher = more binding, comparable within an allelic series); in the experiment with CRX, 10.6 upbm affinity estimate (log intensity, higher = more binding, comparable within an allelic series).

Take ATATTTAG: the binding signal with ALX4 [1] was 10.9 upbm affinity estimate (log intensity, higher = more binding, comparable within an allelic series).

In the case of GTCGGCGA, the binding signal is 8.22 upbm affinity estimate (log intensity, higher = more binding, comparable within an allelic series) with ALX4 [1]; 9.28 upbm affinity estimate (log intensity, higher = more binding, comparable within an allelic series) with PRRX1 [4]; 8.22 upbm affinity estimate (log intensity, higher = more binding, comparable within an allelic series) with ALX4 [5]; 9.44 upbm affinity estimate (log intensity, higher = more binding, comparable within an allelic series) with PRRX1 [9].

As for ATTAATTC, the binding signal with ALX4 [1] was 13.6 upbm affinity estimate (log intensity, higher = more binding, comparable within an allelic series); with PAX4 [10], 11.9 upbm affinity estimate (log intensity, higher = more binding, comparable within an allelic series); with PRRX1 [4], 11.1 upbm affinity estimate (log intensity, higher = more binding, comparable within an allelic series); in the experiment with PAX4 [11], 12.5 upbm affinity estimate (log intensity, higher = more binding, comparable within an allelic series); in the experiment with HOXB6 it was 9.98 upbm affinity estimate (log intensity, higher = more binding, comparable within an allelic series); with ALX4 [5], 12.7 upbm affinity estimate (log intensity, higher = more binding, comparable within an allelic series). Moreover, the binding signal in the experiment with ALX3 [12] is 8.41 upbm affinity estimate (log intensity, higher = more binding, comparable within an allelic series); with PAX4 [13], 12.1 upbm affinity estimate (log intensity, higher = more binding, comparable within an allelic series); with ALX1, 11.1 upbm affinity estimate (log intensity, higher = more binding, comparable within an allelic series); with PAX4 [14], 10.7 upbm affinity estimate (log intensity, higher = more binding, comparable within an allelic series); in the experiment with ALX3 [15] it was 12.2 upbm affinity estimate (log intensity, higher = more binding, comparable within an allelic series); in the experiment with PAX4 [16], 11.2 upbm affinity estimate (log intensity, higher = more binding, comparable within an allelic series). Further, the binding signal with ALX3 [17] is 10.2 upbm affinity estimate (log intensity, higher = more binding, comparable within an allelic series); with ALX3 [18], 9.68 upbm affinity estimate (log intensity, higher = more binding, comparable within an allelic series); with PAX4 [19], 11 upbm affinity estimate (log intensity, higher = more binding, comparable within an allelic series); with ALX3 [20] it was 8.51 upbm affinity estimate (log intensity, higher = more binding, comparable within an allelic series).

With ATCTAAAC, the binding signal in the experiment with ALX4 [1] is 9.7 upbm affinity estimate (log intensity, higher = more binding, comparable within an allelic series).

As for TTAAATAA, the binding signal was 11.4 upbm affinity estimate (log intensity, higher = more binding, comparable within an allelic series) in the experiment with HOXC10 [2]; 11.1 upbm affinity estimate (log intensity, higher = more binding, comparable within an allelic series) with HOXC10 [3]; 8.72 upbm affinity estimate (log intensity, higher = more binding, comparable within an allelic series) with ALX3 [20].
